FBA Mtb inh: Mtb fructose-bisphosphate aldolase inhibition; P9WQA3; purified M. tuberculosis FBA, fluorescence read-out; inhibition, % at 1 µM; 360,000 compounds, 2.3% hits; in the data active means inhibition above about 27%;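 further: 0% = vehicle and 100% = reference inhibitor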
Target sequence (P9WQA3 whole entry, looked up): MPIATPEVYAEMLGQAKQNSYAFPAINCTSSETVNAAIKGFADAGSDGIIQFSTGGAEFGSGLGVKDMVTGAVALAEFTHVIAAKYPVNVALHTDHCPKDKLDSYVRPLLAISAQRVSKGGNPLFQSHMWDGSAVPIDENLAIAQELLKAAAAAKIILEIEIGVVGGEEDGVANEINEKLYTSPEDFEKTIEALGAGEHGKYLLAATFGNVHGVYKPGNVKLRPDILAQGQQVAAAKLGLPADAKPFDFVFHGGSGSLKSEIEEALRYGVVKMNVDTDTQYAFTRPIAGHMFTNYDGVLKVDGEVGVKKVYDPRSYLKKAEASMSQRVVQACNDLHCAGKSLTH
RecA splice inh: Mtb RecA intein splicing inhibition. 290,000 compounds, 0.75% hits. inhibition, % (concentration not given with the values). P9WHJ3. cell-free RecA intein splicing, fluorescence; in the data active means inhibition above about 30%; inconclusive means no clear call, values can overlap the other calls;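 further: 0% = vehicle wells and 100% = reference inhibitor control wells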
Rv3671c protease: Rv3671c (M. tuberculosis) protease inhibition | 320,000 compounds, 0.048% hits | P9WHR9 | inhibition, % at 5.96 µM; in the data active means inhibition above about 38%;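 further: extracellular domain of Rv3671c used as enzyme; 0% = enzyme with DMSO and 100% = no enzyme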
Mtb UGM inh: Mtb UDP-galactopyranose mutase inhibition. P9WIQ1. AID 504406. 320,000 compounds, 0.06% hits. inhibition, % at 10 µM. purified UGM, fluorescence polarization probe displacement; in the data active means inhibition above about 10%, passing the limit was not always enough; inconclusive means no clear call, values can overlap the other calls
Mtb bLac sens: beta-lactam sensitization of Mtb H37Rv; M. tuberculosis H37Rv growth with meropenem, percent inhibition; inhibition, % at 25 µM; 330,000 compounds, 0.27% hits;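 further: growth measured after seven days incubation then overnight dye step; 0% = bacteria only wells and 100% = bacteria with antibiotic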
GDH-TPI inh: GDH-TPI coupled enzyme inhibition counter-screen. GDH-TPI coupled enzyme counterscreen, NADH absorbance. inhibition, % at 4.8 µM. 360,000 compounds, 1.2% hits. AID 588335; in the data active means inhibition above about 30%;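 further: 0% = DMSO wells and 100% = wells lacking the enzyme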
GFP chromophore: counter-screen GFP chromophore formation inhibition; shares compounds with RecA splice inh; cell-free GFP chromophore formation, fluorescence; EC50, µM; 2,100 compounds, 83% hits; AID 434968
Active calls of the source: *; u = inconclusive; x = no result given. Hits are enriched below; roughly 4% of the tested compounds scored in any of these assays. Unless noted, how the calls were made is not given here.

SMILES | FBA Mtb inh | RecA splice inh | Rv3671c protease | Mtb UGM inh | Mtb bLac sens | GDH-TPI inh | GFP chromophore
O=C1C=C(Nc2cccc3cccnc23)c2ccccc2C1=O | 1 | 90* | -12 | -2 | 14 | -5 | 3.6*
O=C(CCNC(=O)C1CCN(S(=O)(=O)c2ccccc2)CC1)NCc1cccnc1 | 2 | x | x | x | x | 18 | x
CCOC(=O)Cn1c(-c2ccccc2)cc(SC)c(C#N)c1=O | 0 | 3 | -9 | 1 | 7 | 10 | x
C/C(Cn1nc([N+](=O)[O-])cc1C)=N\NC(=O)c1ccc(O)cc1O | -2 | 1 | 19 | 1 | 8 | 18 | x
N#C/C(=C\c1cccc(O)c1)c1nc2ccccc2o1 | 7 | 69* | -4 | 1 | -2 | 35* | 21*
O=C1C=C(N(CCO)Cc2ccccc2)c2ccccc2C1=O | 0 | 88* | x | x | x | 9 | 0.6*
CC1=NN(c2ccc(C(=O)O)c(N)c2)C(=O)C1 | 10 | 69* | -184 | 0 | -4 | 12 | 2.6*
O=C(Nc1ccc(-c2cc3ccccc3oc2=O)c(Cl)c1)c1cccnc1 | 4 | 1 | -52 | -4 | -8 | 20 | x
O=Cc1ccc(Sc2nnc(-c3ccccc3)o2)c([N+](=O)[O-])c1 | -1 | 55* | 4 | 0 | 1 | 16 | 26*
O=c1c2cc(Br)ccc2[nH]c(=S)n1-c1ccccc1 | 2 | -1 | 5 | -2 | -7 | -2 | x
Cc1cc(C)c(S(C)(=O)=O)c(Oc2cccc(C(F)(F)F)c2)n1 | 3 | 33* | -3 | 0 | 3 | 2 | >38
COc1ccc(S(=O)(=O)N2CCc3ccccc32)cc1C(=O)N1CCC(C)CC1 | 6 | x | 0 | 0 | 0 | 4 | x
CCCCN1C(=O)C(CC(=O)NCc2cccs2)CC(C(=O)N(C)C)=C1C (stereo not drawn) | 0 | x | x | x | x | 6 | x
COc1ccc2nc(C)cc(Sc3nc4ccccc4s3)c2c1 | -1 | 38* | -13 | -1 | 11 | -4 | 24*
CCc1ccc(C(=O)Cn2ncc(Cl)c(Cl)c2=O)cc1 | 2 | 15 | -9 | 1 | 91 | 9 | x
COc1ccc(N(C(=O)CCl)C(C(=O)NCCc2ccccc2)c2cccs2)cc1 (stereo not drawn) | 1 | 76* | -6 | 6 | 89 | -3 | 1.7*
Cc1cc(C)c(S(C)(=O)=O)c(Oc2ccc(F)cc2)n1 | 1 | -2 | 7 | -3 | -8 | -1 | x
COc1cc(Cl)ccc1OC1(C)CCN(Cc2ccccc2OC(F)F)C1 (stereo not drawn) | 5 | x | x | x | x | 4 | x
COc1ccc(N(C)C(=O)c2cc3c(s2)-c2c(C)cccc2OC3)c(OC)c1 | 6 | 33* | -14 | -3 | 6 | 31* | >38
O=C(O)/C=C/C(=O)Nc1ccc(SC(F)(F)C(F)(F)C(F)(F)F)cc1 | -5 | 67* | -6 | 1 | -6 | -3 | 37*
CCc1ccccc1N1C(=O)C(Cl)=C(N2CCOCC2)C1=O | -3 | 67* | 1 | 2 | 3 | -3 | 9.9*
CCOc1ccccc1N1C(=O)CC(Sc2ccccc2N)C1=O (stereo not drawn) | -3 | x | x | x | x | 1 | x
COc1ccc(CCNC(=O)COC(=O)Cn2cnc3ccccc32)cc1OC | 1 | -3 | -4 | 1 | 6 | 2 | x
CCOC(=O)CN1C(=O)N[C@@H](c2cccc(C(F)(F)F)c2)C(C(C)=O)=C1C | 0 | 35* | -9 | -2 | -9 | 11 | >38
CCOC(=O)c1cc2c(nc1NC(=S)NCc1ccccc1)CCCC2 | 2 | 1 | 3 | 0 | 9 | 9 | x
COC(=O)c1ccccc1NC1=C/C(=N\S(=O)(=O)c2cccs2)c2ccccc2C1=O | -1 | 81* | -88 | 4 | 96 | 16 | 0.1*
CC(C)NC(=S)NC1(C)CCS(=O)(=O)C1 (stereo not drawn) | 3 | 48* | 5 | 2 | -6 | 5 | >38
CCC(C)[C@@H](NC(=O)OC(C)(C)C)c1nnc(S(=O)(=O)Cc2cccc(C)c2)o1 (stereo partly drawn) | 0 | 37* | x | x | x | 13 | 31*

Compound activity as filed in PubChem BioAssay.
